# VACV mCherry inh = qHTS for Stage-Specific Inhibitors of Vaccinia Orthopoxvirus: mCherry Reporter Primary qHTS; Vaccinia virus mCherry reporter infection, fluorescence; Potency, µM (doses to about 36.5 µM), for the others: at the highest dose activity change, negative = inhibition, actives largely listed as inhibitors; hit rate 0.63% among 310,000; calls by dose curve; tested in A549 cells; also: potency is read from the fitted curve at half-maximal effect; nearly all actives have a fitted effect of over 35% in size
# Tb PYK inh = qHTS of Trypanosoma Brucei Inhibitors; Potency, µM (doses to about 76.8 µM), without a hit: at the top dose activity, negative = inhibition, most hits filed as inhibitors; TbPYK enzyme, Kinase-Glo Plus ATP luminescence, 45 min; pyruvate kinase (Trypanosoma brucei), Q57TT1; hit rate 0.12% among 410,000; also: potency is read from the fitted curve at half-maximal effect; nearly all actives have a fitted effect of over 50% in size
#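 Enzyme and substrate buffer are dispensed first and compound is pin-transferred. ADP at 130 uM final then starts the reaction, which runs 45 min at room temperature. Detection reagent is added for 10 min before luminescence is imaged.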
# HCMV inh = qHTS Assay for inhibitors of the human cytomegalovirus (HCMV); HFF cells, HCMV-luciferase reporter, 72 h; stronger effect = lower value; activity change, negative = inhibition, % at 57.5 µM; hit rate 4.5% among 410,000; AID 1259415, 2018; in the data active = activity change below about -60%; inconclusive = no clear call, values can overlap the other calls; inactive = above about -39%
#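 Inhibition of viral replication was scored as loss of reporter luminescence in HFFs infected with HCMV-luciferase (MOI 1 PFU/cell) for 72 h; compounds tested at 2 doses, normalized to buffer and Salinomycin controls.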
# Vaccinia Venus = qHTS for Stage-Specific Inhibitors of Vaccinia Orthopoxvirus: Venus Reporter Primary qHTS | Potency, µM (titrated, usually from 36.5 µM), without a hit: top-dose activity change, negative = inhibition, actives largely listed as inhibitors | Vaccinia virus Venus reporter expression, fluorescence | hit rate 0.46% among 330,000; calls by dose curve; tested in A549 cells; also: potency is read from the fitted curve at half-maximal effect; nearly all actives have a fitted effect of over 30% in size
# LmPK inhibitor = qHTS Assay for Inhibitors of Leishmania Mexicana Pyruvate Kinase (LmPK). Q27686. purified LmPK, Kinase-Glo ATP luminescence, 1 h. Potency, µM (doses to about 57.5 µM), without a hit: top-dose activity change, negative = inhibition, usual class: inhibitors. hit rate 0.37% among 290,000; also: potency is read from the fitted curve at half-maximal effect
# Target sequence (Q27686 whole entry, looked up): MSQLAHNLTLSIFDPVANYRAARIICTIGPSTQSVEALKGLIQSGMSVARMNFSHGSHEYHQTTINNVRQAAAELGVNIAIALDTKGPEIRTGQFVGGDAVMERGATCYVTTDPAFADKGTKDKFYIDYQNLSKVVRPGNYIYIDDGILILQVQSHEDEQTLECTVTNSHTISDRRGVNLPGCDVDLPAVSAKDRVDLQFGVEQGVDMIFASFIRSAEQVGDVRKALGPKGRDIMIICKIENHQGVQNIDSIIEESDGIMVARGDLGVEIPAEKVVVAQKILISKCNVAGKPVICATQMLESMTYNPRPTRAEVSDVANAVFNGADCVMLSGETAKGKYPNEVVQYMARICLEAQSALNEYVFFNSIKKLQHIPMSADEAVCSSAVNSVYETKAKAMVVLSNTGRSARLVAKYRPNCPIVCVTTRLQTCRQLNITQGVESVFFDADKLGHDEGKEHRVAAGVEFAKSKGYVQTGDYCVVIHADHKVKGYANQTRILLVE
#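 In 50 mM imidazole pH 7.2 with 7 mM MgCl2, LmPK (0.1 nM) turned over PEP (0.5 mM) and ADP (0.1 mM) for 1 h at room temperature. Luciferase read-out of ATP.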
# The depositor's hits bear a star; i = inactive; u = inconclusive; x = not tested or not shown; [ ] = remark or other dose. This is a sample that favours compounds with a hit; in the whole collection about 5% have one here. Unless noted, calls follow the shape of the dose curve; as a rule, active = well fitted curve in the direction sought with a large enough effect; inconclusive = small, poorly fitted or top-dose-only effect, or another doubt; inactive = no such curve, though single readings can be large; an effect the other way counts as inactive or inconclusive. % is scaled to controls: 0 for no effect and ±100 for the full control effect.
SMILES,VACV mCherry inh,Tb PYK inh,HCMV inh,Vaccinia Venus,LmPK inhibitor
C1CSC2(N1)C1CC3CC(C1)CC2C3 (stereo unspecified),x,-4%,29,-24%,-9%
CC1CCN(c2nc(-c3ccccc3O)nc3ccccc23)CC1,x,x,53,x,2%
COc1ccc(CCC(=O)Nc2ccc(C)c(S(=O)(=O)N(C)C)c2)cc1OC,-7%,1%,-77*,-15%,1%
N#C/C(=C\c1ccccc1[N+](=O)[O-])C(=O)NCc1ccccc1,-14%,1%,6,-3%,6%
CCc1nn2c(=O)cc(COC(=O)c3ccccc3NC(=O)c3cccs3)nc2s1,-20%,-6%,52,-15%,x
Cc1sc2nc(SCCN(C)C)n(-c3ccccc3)c(=O)c2c1-c1ccc(F)cc1,-28%,-11%,u,-20%,5%
COc1ccc2c(c1)/C(=N/OC(=O)c1cccs1)CCC2,i,-15%,-13,4%,2%
O=C(CCN1CCCCC1)Nc1cccc(Br)c1,x,2%,22,x,-2%
COc1ccc(C(C(=O)c2ccccc2)c2ccccc2)cc1 (stereo unspecified),u,x,-82*,8%,x
Cc1cc(NS(=O)(=O)c2ccc(NC(=O)c3ccc([N+](=O)[O-])s3)cc2)nc(C)n1,u,1%,-97*,u,x
CCN(CC)CCNc1nc(-n2nc(C)cc2C)nc2sc3c(c12)CC(C)(C)OC3,u,-3%,-64*,u,6%
CN1CCN(c2ncnc3scc(-c4ccccc4Cl)c23)CC1,u,-7%,-73*,-8%,-1%
CCOC(=O)c1nnn(-c2nn3nnnc3c3ccccc23)c1C,8.9µM*,3%,-14,u,-4%
Clc1ccc(Cn2cnc3ccccc32)cc1,5%,3%,-70*,6%,-4%
CSc1ccc(COC(=O)c2cc([N+](=O)[O-])ccc2N2CCOCC2)cc1,u,-3%,-83*,u,x
Cc1nc2ccccc2c(=O)n1NC(=O)c1c(F)cccc1F,x,-12%,-69*,x,-1%
O=S(=O)(c1cccs1)N1CCN(c2ccc(Cl)cc2)CC1,-2%,2%,-35,-5%,0%
CNC(=O)c1ccc(NC(=O)c2nsc3ccccc23)cc1,-14%,u,163,-20%,x
S=C(NC1CCCCC1)N1CCOCCOCCN(C(=S)NC2CCCCC2)CCOCCOCC1,-21%,-10%,-78*,u,2%
CCOC(=O)Oc1ccc(/C=C2\N=C(C)OC2=O)cc1,-5%,-9%,37,-5%,1%
N#Cc1c(-c2ccccc2)c(C#N)c2nc3ccccc3n2c1N,i,4%,-3,-16%,1%
Cn1c(NC(=O)c2ccc(Cl)s2)cc(=O)n(C)c1=O,x,-21%,-20,x,2%
CNC(=S)N/N=C(\C)c1ccc(N2CCOCC2)cc1,x,-14%,-99*,x,-3%
COc1cc(C(=O)N/N=C(\c2ccccc2)c2ccccn2)cc(OC)c1OC,x,4%,-102*,x,-6%
CCCCCCCCCCCCCCCCn1cc[n+](CC(C)=O)c1,x,-4%,x,x,3%
SMILES,VACV mCherry inh,Tb PYK inh,HCMV inh,Vaccinia Venus,LmPK inhibitor
CCC1CCCCN1CCNC(=O)C1CCN(S(=O)(=O)c2cccc3nsnc23)CC1 (stereo unspecified),x,-3%,-14,x,4%
Cc1cc2nc(/C=C/c3nc4cc(C)c(C)cc4[nH]3)[nH]c2cc1C,i,-1%,20,7%,-1%
Fc1ccc(NC(=S)NC2CCN(Cc3ccccc3)CC2)cc1,-10%,0%,-21,-19%,-2%
CCOC(=O)c1sc2nccc(N(C)C)c2c1N=CN(C)C,x,2%,-22,-1%,3%
CN(C)CCN1CCN(C2CN(Cc3cn(Cc4cccc(Cl)c4)nn3)S(=O)(=O)C2)CC1 (stereo unspecified),2%,-7%,-18,1%,x
CC(=NNC(=S)N1CC2CCC(CC2)C1)c1nccs1,u,u,-63*,u,x
CN(C)CCNC(=O)c1ccccc1-c1ccccc1,-7%,-1%,16,-1%,-8%
C[C@@H]1CN(S(=O)(=O)C(C)(C)C)[C@H](CCO)/C1=C\c1ccccc1,i,3%,23,-13%,x
NC(=O)C1CCN(C(=O)c2ccccc2NC(=O)c2nsc3ccccc23)CC1,-22%,-20%[15.4 µM],0,-7%,x
CC(C)Oc1cccc(C(=O)C2CCCN(Cc3cccn3-c3ccccn3)C2)c1 (stereo unspecified),-5%,-1%,-71*,-6%,-1%
CCC(=O)Nc1c(C)c(CC)nc2ccccc12,x,2%,16,x,-8%
Cc1cc(C)n(CCC(=O)Nc2cccc(F)c2)n1,x,2%,6,x,9%
CCCCN(CCCC)S(=O)(=O)c1ccc(C(=O)Nc2sc3c(c2C(N)=O)CCN(CC)C3)cc1,-14%,-4%,u,-13%,x
O=C1c2ccccc2C(=O)c2[nH]c(=O)[nH]c21,1.3µM*,-5%,-99*,2.8µM*,-9%
Cn1c(SCC(=O)N2c3ccccc3Sc3ccccc32)nc2ccccc21,-21%,-1%,u,-11%,3%
O=C(/C=C/c1cccc([N+](=O)[O-])c1)c1cccs1,-24%,9%,-90*,-25%,0%
S=C(N/N=C/c1ccccc1Cl)Nc1ccccc1,x,0%,6,x,1%
Cc1ccccc1C(=O)O/N=C(\N)c1ccccc1,0%,u,85,-2%,-75%
Cc1ccc(NC(=O)/C=C/c2ccc([N+](=O)[O-])s2)cc1,-14%,0%,-96*,20%,-1%
O=C(N/N=C/c1ccoc1)c1ccc(Cl)cc1,x,6%,-75*,x,-16%
CC(C)(CC(=O)NCc1ccc(Cl)cc1Cl)CC1=NS(=O)(=O)c2ccccc2N1,9%,-6%,-89*,-12%,x
CC1CCN(c2nc3c(S(=O)(=O)c4ccccc4)nnn3c3ccc(Cl)cc23)CC1,-25%,15%,-7,-18%,x
CCc1nc2ccc(C(=O)NCCCn3ccnc3)cn2c1N(CC)CCOC,43%,-1%,-5,7%,x
Cc1ccc(O)c(/C=N/NC(=O)Cc2ccc(Cl)cc2)c1,x,1%,-99*,x,6%
COc1cccc(CSc2nc3n(n2)C(CC(C)C)C(C(=O)Nc2ccccc2OC)=C(C)N3)c1 (stereo unspecified),-18%,2%,-70*,-22%,x

# Assay outcomes deposited in PubChem by National Center for Advancing Translational Sciences (NCATS).
